High-throughput results from PubChem.
Rows were chosen to be rich in hits. Some 3.5% of all compounds tested hit in one or more screens of this group.
Autofluor counter = counter-screen for toxin protease inhibitors: compound fluorescence; compound autofluorescence counterscreen, microsphere flow cytometry; hits give high values; fluorescence intensity (no concentration beside the values); hit rate 3.1% among 360,000; in the data active means fluorescence intensity above about 16000; inconclusive means no clear call, values can overlap the other calls
BoNT F protease = BoNT F light chain protease inhibition; Multiplex microsphere protease cleavage assay, flow cytometry; inhibition, % at 10 µM; hit rate 0.22% among 360,000; in the data active means inhibition above about 35%, passing the limit was not always enough; inconclusive means no clear call, values can overlap the other calls; further: plate controls were buffer without enzyme for full effect and enzyme alone for no effect
BoNT A protease = blocks Botulinum neurotoxin A light chain protease | hit rate 0.17% among 360,000 | multiplex microsphere protease substrate cleavage, flow cytometry | inhibition, % at 10 µM; further: plate controls were buffer without enzyme for full effect and enzyme alone for no effect
Anthrax LF inh2 = anthrax lethal factor protease inhibition; multiplex microsphere protease cleavage assay, LF; inhibition, % at 10 µM; hit rate 0.12% among 360,000; AID 588501; further: plate controls were buffer without enzyme for full effect and enzyme alone for no effect
Target sequence (P15917 whole entry, looked up): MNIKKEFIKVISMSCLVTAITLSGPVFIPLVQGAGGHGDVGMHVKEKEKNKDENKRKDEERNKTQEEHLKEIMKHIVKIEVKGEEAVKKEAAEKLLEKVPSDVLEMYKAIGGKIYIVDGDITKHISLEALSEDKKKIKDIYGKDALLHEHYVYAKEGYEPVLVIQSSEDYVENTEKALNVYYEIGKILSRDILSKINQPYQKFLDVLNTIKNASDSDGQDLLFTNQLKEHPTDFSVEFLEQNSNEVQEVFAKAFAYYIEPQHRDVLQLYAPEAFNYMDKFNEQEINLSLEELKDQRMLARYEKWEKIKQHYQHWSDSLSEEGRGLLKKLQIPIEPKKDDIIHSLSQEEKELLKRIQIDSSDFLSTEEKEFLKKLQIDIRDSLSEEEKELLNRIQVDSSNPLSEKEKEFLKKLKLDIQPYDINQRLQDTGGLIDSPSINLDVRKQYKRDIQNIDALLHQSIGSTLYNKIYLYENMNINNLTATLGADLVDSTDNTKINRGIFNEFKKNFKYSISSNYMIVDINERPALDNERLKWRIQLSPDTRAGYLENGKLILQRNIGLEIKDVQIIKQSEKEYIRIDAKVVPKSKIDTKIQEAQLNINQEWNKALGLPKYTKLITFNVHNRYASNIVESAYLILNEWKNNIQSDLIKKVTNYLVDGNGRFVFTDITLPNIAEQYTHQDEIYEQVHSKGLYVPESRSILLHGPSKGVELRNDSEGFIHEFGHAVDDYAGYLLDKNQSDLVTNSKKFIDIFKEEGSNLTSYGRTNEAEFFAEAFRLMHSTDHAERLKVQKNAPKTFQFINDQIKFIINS
* hit, by the source's call; ? = inconclusive. Unless noted, no stated cut-off is given here; in the data, active means inhibition above about 30%; inconclusive means no clear call, values can overlap the other calls; inactive means below that.

SMILES | Autofluor counter | BoNT F protease | BoNT A protease | Anthrax LF inh2
O=C(Nc1cccc(C(=O)O)c1)/C(=C/c1ccc([N+](=O)[O-])cc1)NC(=O)c1ccccc1 | 3157 | -4.7 | -1.5 | -1.9
CC12CCC(=O)N1C(C(=O)Oc1cccc(F)c1)CS2 (stereo not drawn) | 3053 | 0.1 | 0.0 | -4.2
CCOC(=O)N1CCN(S(=O)(=O)c2ccc(F)c(C(=O)Nc3cc(C)cc(C)c3)c2)CC1 | 22579* | 3.0 | 2.3 | -2.8
Cc1nnc(SCC(=O)N2CCCc3ccccc32)[nH]c1=O | 16177* | 0.5 | 1.4 | -1.9
CC1(C(=O)NC2CCCC2)CCC(=O)N1Cc1ccc2c(c1)OCO2 (stereo not drawn) | 25159* | -6.9 | -4.4 | -3.0
O=C(Oc1nsnc1N1CCOCC1)c1ccccc1 | 11236 | -4.7 | -0.2 | -2.6
COc1ccccc1N(CC(=O)NCc1ccccc1)S(=O)(=O)c1cccs1 | 3930 | 5.9 | -0.1 | -6.1
Fc1ccc(COc2ccc(/C=N/n3cnnc3)cc2)cc1 | 4220 | 18.9 | 0.3 | 3.7
Cc1ccc(S(=O)(=O)Nc2ccccc2F)cc1C(=O)NCCCN1CCCC1=O | 22774* | -1.0 | -0.8 | -1.9
CCCCc1cc(=O)oc2c(CN3CCCC3)c(O)ccc12 | 20462* | -3.7 | -2.2 | -0.2
CS(=O)(=O)N(CC(=O)N1CCOCC1)c1ccc(Cl)cc1 | 4056 | -12.4 | -1.1 | -13.1
COc1ccc(C)cc1S(=O)(=O)N1CCCCCC1 | 4267 | -1.6 | 0.4 | -1.9
COc1cc(OC)c(C2CC(=O)N3CN(c4ccccc4)CSC3=C2C#N)cc1OC (stereo not drawn) | 20460* | 0.0 | ? | -4.5
CC(=O)c1c(C)n(-c2ccccc2)c2ccc(OCC(N)=O)cc12 | 3967 | -5.4 | -0.5 | 1.1
CC(=O)N1CC=C2C(C#N)=C(N)C(C#N)(C#N)[C@H](c3ccoc3)[C@H]2C1 | 23512* | -1.4 | 0.6 | -0.1
COc1cc(-c2nnc(SCC#CCO)o2)cc(OC)c1OC | 22486* | -1.4 | -0.4 | -2.3
Cc1ccc(OCC(=O)N2N=C(C(F)(F)F)CC2(O)C(C)(C)C)cc1C (stereo not drawn) | 19845* | -0.8 | 1.6 | -7.1
COc1ccc(C2CC(=O)N3C(=C2C#N)SCC3(O)c2ccccc2)cc1 (stereo not drawn) | 19377* | 2.2 | 2.9 | -3.7
CC(C)NC(=O)COc1coc(CN2CCN(C(=O)c3ccco3)CC2)cc1=O | 5649 | 4.7 | 1.2 | -2.7
COc1cc2c(c(OC)c1CC=C(C)C)C[C@H](c1ccc(O)cc1O)CO2 | 6797 | -9.8 | -0.7 | 1.1
CCOC(=O)C1CCN(C(=O)c2ccc3c(c2)OCO3)CC1 | 22950* | 2.0 | 2.0 | -1.1
Cc1ccc(C(=O)c2cc([N+](=O)[O-])ccc2N2CCN(C)CC2)cc1 | 6167 | -1.0 | -0.6 | 0.5
O=C(c1ccc2c(c1)OCO2)N1CCN(c2ccccn2)CC1 | 2499 | -2.2 | -0.1 | -0.9
CCN(c1cccc(C)c1)S(=O)(=O)c1ccc2[nH]c(=O)c(=O)[nH]c2c1 | 21312* | -3.9 | -1.9 | -1.0
CC(C)[C@H](NC(=O)c1ccco1)C(=O)Nc1ccc(OC(F)F)cc1 | 4793 | ? | -9.4 | 2.8
SMILES | Autofluor counter | BoNT F protease | BoNT A protease | Anthrax LF inh2
COc1ccccc1CNC(=O)N1CCN(c2ccccc2Cl)CC1 | 5969 | -7.1 | -1.0 | -2.3
Cn1nnnc1SCC(=O)c1ccc(Br)s1 | 3079 | -2.3 | -0.2 | -4.2
COc1cc2c(cc1OC)CN(C(=O)CNS(=O)(=O)c1ccc(C)c(C)c1)CC2 | 3472 | -8.5 | -1.8 | 3.3
C=CCn1c(O)c(N=NC(=S)Nc2cccc(C)c2)c2ccccc21 | 2362 | -2.7 | 30.3* | 8.9
CCc1nnc(NC(=O)C2CCN(c3nc(C)cc(C)n3)CC2)s1 | 24756* | -5.5 | -3.2 | -1.8
COc1ccccc1N1CCN(Cc2cccc(OC)c2OC)CC1 | 5575 | 5.6 | 0.4 | 5.1
O=C(Nc1cccc2ccccc12)/C(=C/c1ccc([N+](=O)[O-])cc1)NC(=O)c1ccccc1 | 7715 | 25.0 | 34.1* | 18.4
Cc1cc(N2CCN(c3ccccc3)CC2)n2c(n1)nc1ccccc12 | 23762* | 7.8 | ? | 2.0
CCOC(=O)c1c[nH]c2c(C)cc(C)cc2c1=O | 20267* | -1.7 | ? | -1.4
Cc1cc(Nc2cnc3ccccc3n2)n(-c2ccccc2)n1 | 17464* | -12.3 | -3.9 | -5.8
COc1ccc(OCc2n[nH]c(=S)n2-c2ccc(C)cc2)cc1 | 2240 | 0.8 | 0.7 | -2.2
Cc1cccc(NC(=O)c2sc3nc(-c4ccc(F)cc4)cn3c2C)n1 | 19776* | 1.4 | ? | -0.8
O=C(CCc1ccc(S(=O)(=O)N2CCOCC2)cc1)Nc1nc(COc2ccccc2)cs1 | 22376* | 0.0 | 2.1 | -1.2
O=S(=O)(c1ccc(-c2nnc(SCc3ccccc3)o2)cc1)N1CCCC1 | 19388* | 3.0 | ? | 1.7
Cc1cnc(=O)[nH]c1SCc1ccc([N+](=O)[O-])cc1 | 5242 | 1.9 | 1.0 | -1.2
COC(=O)c1cccc(COC(=O)CNC(=O)c2ccco2)c1 | 20436* | 0.0 | -2.6 | -1.3
O=C(COC(=O)c1ccc(S(=O)(=O)NCc2ccco2)cc1)Nc1ccccc1OC(F)F | 3950 | -2.1 | -0.2 | -2.8
CCC(CC)NC(=O)C1CCN(S(=O)(=O)c2cccs2)CC1 | 23956* | -0.5 | -0.6 | -3.6
COc1ccc(C(O)P(=O)(OCCC(C)C)c2ccc(N(C)C)cc2)cc1OC (stereo not drawn) | 4733 | ? | -3.6 | 28.7
O=C(NCCO)/C(=C/c1ccc(Br)cc1)NC(=O)c1cccs1 | 23982* | -0.3 | -2.1 | -0.7
O=C(CSc1ccccc1)Nc1ccc(-c2nc3ccccc3[nH]2)cc1 | 2366 | -2.6 | 0.0 | -1.8
Cc1ccc(S(=O)(=O)N2CCN(C(=O)c3ccc4ccccc4n3)CC2)c(C)c1 | 3874 | 0.2 | 0.0 | 3.6
COc1ccc(Cc2nnc(Nc3c(C)cccc3C)o2)cc1OC | 3023 | 13.7 | -2.3 | 3.0
CC1CCC(NC(=O)c2cc(S(=O)(=O)N(C)C)ccc2N2CCCC2)CC1 (stereo not drawn) | 4379 | 19.9 | 6.1 | 5.6
CCn1c(SCC(=O)N2CCCCCC2)nc2ccccc2c1=O | 2937 | -12.4 | -1.0 | -4.5
SMILES | Autofluor counter | BoNT F protease | BoNT A protease | Anthrax LF inh2
c1ccc(C2OCCN2c2ccccc2)cc1 (stereo not drawn) | 4229 | -4.4 | -0.4 | -8.7
Cc1cc(NC(=O)C(C)SCC(=O)OCC(=O)Nc2c(C)cccc2C(C)C)no1 (stereo not drawn) | 4289 | 5.4 | 5.7 | -0.7
O=C(c1cccc(C(F)(F)F)c1)N1CCCC1 | 16789* | -4.6 | ? | -2.6
CCS(=O)(=O)N1Cc2ccccc2CC1C(=O)Nc1ccc(NC(C)=O)cc1 (stereo not drawn) | 3509 | -6.7 | 0.2 | -2.6
COc1cccc(-c2nnc(SCCC(=O)O)n2C)c1 | 23530* | -0.1 | 0.4 | 2.3
CC(NC(=O)c1ccccc1Cl)C(=O)Nc1ccc2c(c1)OCO2 (stereo not drawn) | 5882 | -12.8 | -2.0 | -2.5
CC(Nc1nc(N2CCNCC2)nc2ccccc12)c1ccccc1 (stereo not drawn) | 3935 | -6.1 | -0.7 | -3.9
Cn1c(N/N=C/c2cc3ccccc3nc2Cl)nc2ccccc21 | 2608 | -6.7 | 1.7 | -0.1
